Compound activity as filed in PubChem.
A selection: hits, their analogues and other compounds. The true share with any hit is near 4%.
PAX8 inh HTS = inhibitors of PAX8-driven TPO luciferase reporter, primary screen, RMG-I cells, single concentration | SteadyGlo, 24 h | inhibition, % at 12.6 µM | 360,000 tested, 1.2% active | AID 652154, 2013;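 active = mean replicate inhibition at least 60% with every replicate also reaching 60%; inconclusive = only one of the two criteria is met; inactive = mean below 60% and not all replicates reaching 60%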;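 note: luciferase light reporting Pax8 driven TPO promoter activity; plate controls were median of neutral control wells for no effect and mitoxantrone controls for full effect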
Beta apoptosis = inhibitors of cytokine-induced beta cell apoptosis, primary screen, luminescence; INS-1E cytokine-induced death, ATP luminescence, 48 h; percent of positive-control rescue, neutral wells zero; protection from apoptosis, % (concentration not given with the values); 300,000 tested, 0.8% active; AID 435005, 2010;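 active = Every replicate reaches about 75%, or at least half do and their mean reaches it too, limit read from the data; inconclusive = At least half of replicates reach the limit but their mean does not; inactive = Under half of replicates reach the limit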;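 note: 0% = cytokine-treated negative control wells and 100% = positive control rescue; higher means more ATP so stronger rescue from cytokine killing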
Gli-Sufu antag = Gli-Sufu pathway antagonists, primary screen, luciferase luminescence, Sufu-KO-LIGHT cells, uHTS; 340,000 tested, 0.74% active; AID 588413, 2011; inhibition, % at 5 µM; Sufu-KO-LIGHT fibroblasts, Gli luciferase reporter luminescence;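 active = inhibition above about 55%, limit read from the data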;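 note: 0% = DMSO-treated cells and 100% = wells with medium but no cells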
Mdm2 MdmX PPI = inhibitors of human Mdm2-MdmX association, primary screen, cell-based, luminescence, split luciferase, SaOS-2, uHTS | Protein Mdm4 (Homo sapiens) + E3 ubiquitin-protein ligase Mdm2 (Homo sapiens), … | inhibition, % at 8 µM | SaOS-2 split-luciferase Mdm2/MdmX complementation | 330,000 tested, 3% active;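 active = inhibition of at least 50% at 8 µM in the primary screen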
Target sequence (O15151 whole entry, looked up): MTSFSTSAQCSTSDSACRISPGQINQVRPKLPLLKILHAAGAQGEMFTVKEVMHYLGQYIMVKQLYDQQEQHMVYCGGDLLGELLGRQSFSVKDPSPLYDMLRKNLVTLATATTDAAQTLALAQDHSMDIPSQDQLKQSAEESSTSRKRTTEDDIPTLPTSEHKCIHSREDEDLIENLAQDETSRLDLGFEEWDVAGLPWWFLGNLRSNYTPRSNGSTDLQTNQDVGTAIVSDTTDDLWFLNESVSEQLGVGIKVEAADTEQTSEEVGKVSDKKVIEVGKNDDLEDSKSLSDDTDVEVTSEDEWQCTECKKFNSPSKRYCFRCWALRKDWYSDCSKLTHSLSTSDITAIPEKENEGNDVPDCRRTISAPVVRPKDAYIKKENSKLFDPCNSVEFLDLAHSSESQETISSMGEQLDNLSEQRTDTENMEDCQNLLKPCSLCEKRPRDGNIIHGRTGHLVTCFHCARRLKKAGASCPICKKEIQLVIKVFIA
Target sequence (Q00987 whole entry, looked up): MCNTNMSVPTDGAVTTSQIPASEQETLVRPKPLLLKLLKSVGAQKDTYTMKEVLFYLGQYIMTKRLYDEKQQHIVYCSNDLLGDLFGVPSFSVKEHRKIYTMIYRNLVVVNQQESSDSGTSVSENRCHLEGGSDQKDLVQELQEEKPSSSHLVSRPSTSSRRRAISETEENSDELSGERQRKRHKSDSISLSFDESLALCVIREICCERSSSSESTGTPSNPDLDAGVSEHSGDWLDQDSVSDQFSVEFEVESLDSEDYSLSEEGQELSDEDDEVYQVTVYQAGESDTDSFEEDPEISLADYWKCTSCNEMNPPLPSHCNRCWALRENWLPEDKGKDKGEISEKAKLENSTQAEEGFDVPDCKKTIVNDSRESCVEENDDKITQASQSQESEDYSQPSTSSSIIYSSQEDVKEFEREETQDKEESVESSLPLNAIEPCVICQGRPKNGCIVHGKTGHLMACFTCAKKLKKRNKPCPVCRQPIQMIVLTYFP
CSC inhib = cancer stem cell viability inhibitors, primary screen, luminescence; cancer stem cell-like cells viability; inhibition, % at 7.5 µM; 300,000 tested, 1.1% active; AID 2717, 2010; in the data active = inhibition above about 75%; inconclusive = no clear call, values can overlap the other calls; tested in HMLE shEcad cells
Shn3 inh set2 = reduction of Shn3 3'UTR firefly luciferase signal, primary screen, Schnurri-3 inhibitor project, cell-based, Clone20 osteoblasts, set 2 | inhibition, % at 12.5 µM | Clone20 osteoblast Shn3 3'UTR firefly luciferase, 24 h | 360,000 tested, 0.52% active;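 active = mean inhibition of at least 75% with every replicate also reaching 75%; inconclusive = mean inhibition at least 75% but some replicate below; inactive = mean inhibition below 75%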;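 note: 0% = median of neutral control wells and 100% = pilot-screen positive control compound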
Mdm2-MdmX conf = Mdm2-MdmX complex disruptors, retested hits, confirmation, luminescence, single concentration; shares compounds with Mdm2 MdmX PPI; Mdm2-MdmX binding, luminescent assay; inhibition, % at 8 µM; 10,000 tested, 55% active; AID 489028, 2010; in the data active = inhibition above about 40%
FLuc counter = full-length luciferase signal inhibition, confirmation, counter-screen for Mdm2/MdmX interaction inhibitor project, cell-based, single concentration, SaOS-2; shares compounds with Mdm2 MdmX PPI; SaOS-2 full-length luciferase counterscreen, luminescence; inhibition, % at 8 µM; 6,200 tested, 77% active; AID 504607, 2011;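 active = mean inhibition at 8 µM reaching about 37%, which flags the compound as non-specific, limit read from the data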;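 note: p53-null SaOS-2 cells with luciferase driven by a doxycycline-inducible promoter; compound on cells about two nights before reading with doxycycline added after day one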
* hit, by the source's call; ? = inconclusive; / = not tested or not shown.

SMILES	PAX8 inh HTS	Beta apoptosis	Gli-Sufu antag	Mdm2 MdmX PPI	CSC inhib	Shn3 inh set2	Mdm2-MdmX conf	FLuc counter
Cc1ccc(COc2cccc(/C=N/NC(=O)c3nnn(-c4nonc4N)c3C)c2)cc1	-4	13	-68	56*	38	-17	-13	/
C[C@@]12C(=O)Nc3ccccc3C(=O)N1[C@H]1c3cc(Br)ccc3OC[C@@H]1[C@@H]2c1ccccc1	20	7	5	63*	-17	17	53*	31
CC1/C(=N/O)CC(c2ccccc2)NC1c1ccccc1 (stereo not given)	/	2	1	-13	-6	-1	/	/
Cn1cc(/C=N/NC(=O)c2cccc([N+](=O)[O-])c2)c2ccccc21	15	3	5	61*	-11	10	-8	/
CC1=C([N+](=O)[O-])C(c2ccccc2)C2=C(N1)c1ccccc1C2=O (stereo not given)	/	16	31	56*	52	14	63*	79*
O=c1c2ccccc2nc(-c2ccc(Cl)c(Cl)c2)n1O	/	40	2	82*	0	11	64*	27
Cc1ccc(N2CN=c3s/c(=C\c4cccnc4)c(=O)n3C2)cc1	-90	-8	-44	66*	-9	6	24	/
C[C@@H]1CN([C@H](C)CO)C(=O)c2cc(NS(=O)(=O)c3cn(C)cn3)ccc2O[C@@H](C)CCCCO[C@@H]1CN(C)S(=O)(=O)c1cn(C)cn1	4	/	/	/	/	/	/	/
COc1cc([N+](=O)[O-])cc(/C=N/NC(=O)c2cc(C)nc3ccccc23)c1O	5	-3	-3	40	5	-5	/	/
CCN1C(=O)c2cccc3c(NC(=O)c4ccccc4)ccc1c23	/	-4	10	36	-7	8	/	/
O=C(C[C@@H]1CC[C@@H]2[C@H](COC[C@H](O)CN2CCc2ccccc2)O1)NCCCN1CCOCC1	-8	/	/	/	/	/	/	/
CN1C(=O)c2cccc(NC(=O)C3CCCCC3)c2C1=O	1	-4	15	-6	4	-14	/	/
CN(C)C(=O)[C@@H]1[C@@H](CO)[C@@H]2Cn3c(ccc(C4=CCCC4)c3=O)[C@H]1N2S(=O)(=O)c1cn(C)cn1	-11	/	/	/	/	/	/	/
O=C(c1ccccc1Cl)N1N=C(c2ccc(Br)cc2)CC1c1nc2ccccc2[nH]1 (stereo not given)	25	1	14	71*	16	-14	50*	90*
CCNC(=O)C[C@H]1CC[C@@H]2[C@@H](COc3ccc(NC(=O)Nc4cccc(C)c4)cc3C(=O)N2C)O1	0	/	/	/	/	/	/	/
Nc1ccc2nn(-c3cccc4ccccc34)nc2c1	/	75*	-3	53*	-8	3	-1	/
CN1CCN(c2cc(=O)n(C3CCCCC3)c(=O)[nH]2)CC1	-8	-4	-1	-7	0	14	/	/
CCOC(=O)c1[nH]c(C)c(C(=O)OCC(=O)N2CCc3ccccc32)c1C	/	6	-4	-1	12	17	/	/
O=C1C(Cl)=C(NCCN2CCCCC2)C(=O)c2ccccc21	/	112*	21	99*	107*	95*	12	/
CC(=O)c1cccc(OCc2cc(C(=O)N(C)Cc3nccs3)no2)c1	-63	/	/	/	/	-21	/	/
CN(c1ccc(OCC(=O)Nc2ccccc2C(=O)O)cc1)S(=O)(=O)c1ccc(Cl)cc1	-7	-1	9	90*	49	13	40*	39*
N/C(Cc1ccccc1)=N\OC(=O)c1cccc2ccccc12	1	-2	-1	98*	2	-9	67*	57*
CC1CCN(Cc2c(C(=O)N/N=C/c3ccc(C(C)(C)C)cc3)nnn2-c2nonc2N)CC1	-12	33	22	50*	29	57	27	/
CCN1CCN(c2ccc(S(=O)(=O)N3CCCCC3)cc2NC(=O)c2ccc([N+](=O)[O-])s2)CC1	/	113*	25	71*	34	55	59*	82*
C[C@@H]1CN([C@@H](C)CO)S(=O)(=O)c2ccc(-c3cccc(C(=O)N(C)C)c3)cc2O[C@H]1CN(C)Cc1ccc2c(c1)OCO2	16	/	/	/	/	/	/	/
SMILES	PAX8 inh HTS	Beta apoptosis	Gli-Sufu antag	Mdm2 MdmX PPI	CSC inhib	Shn3 inh set2	Mdm2-MdmX conf	FLuc counter
O=C1Nc2cc(C(=O)NCCCN3CCOCC3)ccc2S/C1=C/c1cccc(Cl)c1	16	6	5	73*	8	10	2	/
COc1ccc(CCNCc2ccc(-c3ccccc3)cc2)cc1OC	-5	/	0	/	/	-4	/	/
CC1CCC(C(C)C)C(OCC(O)CN2CCCC(C)C2)C1 (stereo not given)	9	4	7	12	35	32	/	/
O=c1[nH]c(CSc2nc3ccccc3s2)nc2ccccc12	-24	3	-24	-23	-18	-30	/	/
CCC(=O)NC[C@@H]1[C@H](c2ccc(C3=CCCC3)cc2)[C@@H](CO)N1C(=O)C1CC1	11	/	/	/	/	/	/	/
Cc1cnc(NC(=O)COc2ccccc2Cl)s1	/	-13	-70	53*	/	63	36	/
C[C@H]1CN([C@@H](C)CO)C(=O)c2cc(NC(=O)C3CCCCC3)ccc2O[C@@H]1CN(C)C(=O)Nc1cccc2ccccc12	9	/	/	/	/	/	/	/
O=C(Nc1ccc(Cl)cn1)c1ccc(-c2cc(Cl)ccc2Cl)o1	4	-4	-2	74*	19	-14	4	/
CCOc1cc2[nH]c(=S)n(CCc3ccc(OC)c(OC)c3)c(=O)c2cc1OCC	/	56	7	83*	17	39	-8	/
C[C@@H]1CCCCO[C@@H](CN(C)CC2CCCCC2)[C@H](C)CN([C@H](C)CO)C(=O)c2cc(NS(=O)(=O)c3ccc(F)cc3)ccc2O1	-1	/	/	/	/	/	/	/
Cc1cc(NC(=O)COC(=O)c2oc3c(ccc4ccccc43)c2C)no1	-12	20	0	59*	-17	9	31	59*
O=C(Nc1nc(-c2ccccn2)cs1)Nc1ccc(F)cc1F	17	77*	0	59*	-14	13	44*	51*
Cc1ccc(C)c(NS(=O)(=O)c2ccc(-c3cnc(C4CC4)o3)cc2)c1	85*	47	48	71*	75*	9	55*	81*
